RORg inh: blocks mouse ROR gamma transcriptional activity | P51450 | Drosophila S2 Gal4-RORgamma UAS-luciferase reporter, 20 h | Potency, µM (doses to about 53.6 µM), for inactives: at the top dose activity change, negative = inhibition, hits mostly inhibitors | 5.4% of 310,000 active | AID 2551; note: nearly all actives have a fitted effect of over 60% in size
Target sequence (P51450 whole entry, looked up, the tested form may be a part): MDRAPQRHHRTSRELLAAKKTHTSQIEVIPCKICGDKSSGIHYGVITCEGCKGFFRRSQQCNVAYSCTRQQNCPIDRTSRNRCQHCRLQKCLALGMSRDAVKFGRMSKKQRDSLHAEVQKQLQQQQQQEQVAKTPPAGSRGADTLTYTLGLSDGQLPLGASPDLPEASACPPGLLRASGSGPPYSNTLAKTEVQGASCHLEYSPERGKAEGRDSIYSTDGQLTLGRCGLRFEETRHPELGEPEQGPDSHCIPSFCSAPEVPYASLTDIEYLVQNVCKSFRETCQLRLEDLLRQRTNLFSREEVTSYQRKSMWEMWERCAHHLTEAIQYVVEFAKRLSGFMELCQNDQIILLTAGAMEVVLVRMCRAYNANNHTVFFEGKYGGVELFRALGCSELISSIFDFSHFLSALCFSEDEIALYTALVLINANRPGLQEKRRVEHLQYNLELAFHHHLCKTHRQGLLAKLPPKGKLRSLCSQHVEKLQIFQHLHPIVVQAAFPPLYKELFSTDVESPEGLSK
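Stably transfected Drosophila Schneider cells are the test system, with ROR gamma fused to Gal4 and luciferase under UAS control; luminescence is read after 20 hr of 700 uM copper sulfate induction at ambient temperature.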
Gal4-VP16 FLuc: inhibits Gal4-VP16 luciferase reporter, ROR gamma counter-screen | 3.5% of 310,000 active | Drosophila S2 Gal4-VP16 UAS-luciferase, luminescence, 20 h | AID 2546 | Potency, µM (titrated, usually from 53.6 µM), without a hit: at the highest dose activity, negative = inhibition, actives largely listed as inhibitors;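 note: Gal4-VP16 expression switched on by copper sulfate through the metallothionein promoter; nearly all actives have a fitted effect of over 50% in size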
TDP1 cell CPT: DT40-hTDP1 cell growth loss with CPT. AID 686979. Potency, µM (highest dose often 46.2 µM), inactives show at the highest dose activity change, negative = growth inhibition, most hits filed as inhibitors. 12% of 420,000 active. chicken DT40 Tdp1-/-;hTDP1 cells + 20 nM CPT, ATP luminescence, 48 h; note: nearly all actives have a fitted effect of over 55% in size
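Cell growth measured by CellTiter-Glo luminescence after a minimum 48 h, 37 C compound exposure with 20 nM CPT in Tdp1-knockout DT40 cells stably expressing hTDP1, seeded 400/well; qHTS titration format.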
DT40 TDP1 no CPT: qHTS for Inhibitors of human tyrosyl-DNA phosphodiesterase 1 (TDP1): qHTS in cells in absence of CPT. DT40 Tdp1-/- hTDP1 cells, no CPT, ATP luminescence, 48 h. Potency, µM (series often up to 46.2 µM), inactives show top-dose activity change, negative = growth inhibition, most hits filed as inhibitors. 15% of 420,000 active; note: nearly all actives have a fitted effect of over 55% in size
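Seeded 400 DT40-hTDP1 cells/well (vehicle DMSO, no 20 nM CPT); pinned compounds; ≥48 hr at 37 °C; CellTiter-Glo luminescence as viability measure.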
TDP1 block: blocks human tyrosyl-DNA phosphodiesterase 1; AID 485290; recombinant TDP1, AlphaScreen DNA substrate cleavage; Potency, µM (titrated, usually from 130 µM), for the others: top-dose activity change, negative = inhibition, usual class: inhibitors; 0.28% of 350,000 active; note: nearly all actives have a fitted effect of over 40% in size
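E. coli-derived human Tdp1, 1 nM final. Cpd preinc 15 min RT; substrate 15 nM final, 5 min RT; AS bead mix 10 ug/ml final, 10 min RT. Signal loss = tyrosine-FITC cleavage. No-enzyme wells = max signal.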
Numbers without * were called inactive; ? = inconclusive; / = not tested or not shown; [ ] = remark or other dose. Only some compounds are listed: those with a hit (about 19% of all), similar ones and a draw of the others. Calls come from the whole dose curve; as a rule, active = well fitted curve in the direction sought with a large enough effect; inconclusive = small, poorly fitted or top-dose-only effect, or another doubt; inactive = no such curve, though single readings can be large; an effect the other way counts as inactive or inconclusive. % is set by controls: 0 for no effect and ±100 for the full control effect; potency is the fitted concentration of half-maximal effect.

SMILES | RORg inh | Gal4-VP16 FLuc | TDP1 cell CPT | DT40 TDP1 no CPT | TDP1 block
COc1cc([N+](=O)[O-])ccc1NC(=O)CSc1nncn1-c1cccnc1 | 10% | -2% | ? | 0.52µM* | 3%
CC(C)CCNC(=O)CCCOc1cc(=O)n(C)c2ccccc12 | 13µM* | 11% | ? | ? | 5%
COc1ccc(C2(NC(C)=O)CCN(Cc3cccnc3)CC2)cc1 | 2% | -7% | 17% | 4% | /
O=C(CCSc1nc(-c2ccco2)cc(C(F)(F)F)n1)NCCc1ccccc1 | -1% | ? | ? | ? | 4%
COC(=O)c1sc(N)c(C(=O)OC)c1COC(=O)c1c(C)noc1C | -9% | -9% | 3.7µM* | 5.2µM* | 0%
O=c1[nH]c2cc3c(cc2cc1C(c1nnnn1Cc1ccccc1)N1CCCc2ccccc21)OCO3 (stereo not given) | -15% | 5% | 21µM* | 23µM* | 5%
Fc1cccc(Nc2cc(-n3cccn3)ncn2)c1 | ? | ? | 21µM* | 10µM* | -6%[56.1 µM]
Cc1cccc(C)c1-c1ccc(CN2C(CC(C)C)C(=O)N(Cc3cn(CC4CCCCC4)nn3)CCS2(=O)=O)cc1 (stereo not given) | / | / | ? | 23µM* | /
Cc1ccc(S(=O)(=O)N(C)c2ccc3c(ncn3C)c2[N+](=O)[O-])cc1 | / | / | -24% | ? | -2%
C=C1C(=O)OC2C1CC/C(C)=C/CCC1(C)OC21 (stereo not given) | 4.5µM* | 4µM* | 2.3µM* | 2.9µM* | 5%[56.1 µM]
N#C/C(=C\c1ccccn1)c1ccccn1 | -29% | -18% | 23µM* | 15µM* | /
Cn1c(=O)n(C)c2cc(NC(=O)CSc3nnc(-c4ccccc4O)n3-c3ccccc3)ccc21 | 3% | 17% | 18µM* | ? | 8%
CCOC(=O)/C(C#N)=C/c1c(N2CCCCCC2)nc2ccccn2c1=O | -1% | -11% | ? | 21µM* | /
CCNC(=S)NCc1ccco1 | -15% | -3% | 3% | 12% | 3%
CCOC(=O)C1(CCOC)CCN(CC(C)Cc2ccc3c(c2)OCO3)CC1 (stereo not given) | 2% | -15% | -16% | -12% | /
COC(=O)C1=C(N)OC2=C(C(=O)CCC2)C1c1cccs1 (stereo not given) | -21% | 26% | 4% | -19% | -1%
CC(C)c1nnc(NC(=O)CN(C)S(=O)(=O)c2ccc3c(c2)OCCO3)s1 | ? | 0% | 7% | 5% | 0%
CN(C)C(=O)CSc1nnc(-c2cc(-c3cccs3)nc3ccccc23)o1 | -13% | -12% | -46% | 18µM* | 3%
CNc1nc(N)c([N+](=O)[O-])c(Nc2ccccc2OC)n1 | -22% | 0% | ? | 21µM* | /
Cc1ccc(NC(=O)CN2C(=O)COc3ccc(S(=O)(=O)N4CCCCC4)cc32)cc1N(C)C | / | / | 23µM* | 21µM* | -3%
CC1CN(C(=O)Nc2ccc(C(=O)NCc3cccc(F)c3)cc2)c2ccccc2S1 (stereo not given) | / | / | ? | 18µM* | 3%
CCCNC(=O)COC(=O)c1ccc(-c2ccccc2)cc1 | ? | -5% | -16% | -26% | -5%
Cc1nc2ccccc2c(=O)n1-c1ccc(NS(=O)(=O)c2cc(F)ccc2F)cc1 | / | / | 25% | -1% | 1%
COC(=O)c1ccc(Oc2c(C(F)(F)F)oc3c(CN4CCN(C)CC4)c(O)ccc3c2=O)cc1 | 17% | -7% | -3% | -17% | 11%
COc1ccc(Oc2c(-c3ccc(O)cc3O)n[nH]c2C)cc1 | -39% | -1% | ? | -24% | 10%
SMILES | RORg inh | Gal4-VP16 FLuc | TDP1 cell CPT | DT40 TDP1 no CPT | TDP1 block
CC(C)n1c(N2CCN(C(=O)Nc3ccc(Cl)cc3)CC2)nc2ccccc21 | -9% | 1% | -30% | -27% | -6%
COc1nc(N)nc2c1ncn2C1OC(CO)CC1O (stereo not given) | / | / | 1µM* | 1.5µM* | /
CC1CCC(NC(=O)c2ccc(-n3cncn3)c([N+](=O)[O-])c2)CC1 (stereo not given) | / | / | 11% | -107% | -6%
c1ccc(Cn2nnnc2C(c2cccnc2)N2CCN(c3ccccc3)CC2)cc1 (stereo not given) | 13% | ? | 21µM* | 23µM* | 3%
COC(=O)c1cc2ccsc2n1Cc1nc(-c2ccc(Cl)cc2)oc1C | 6% | -20% | ? | ? | 3%
Cc1ccc(S(=O)(=O)Oc2ccc(/C=N/NC(=O)c3nn(C)cc3Cl)cc2)cc1 | 74% | -2% | -23% | -9% | 2%
CCOC(=O)c1sc(NC(=O)c2ccccc2OCC)nc1C | -23% | 4%[10 µM] | 21µM* | ? | -3%
O=C(/C=C/c1ccco1)NC(=S)Nc1cccc(C(=O)O)c1 | -6% | -5% | -25% | 2% | /
CCOC(=O)c1sc(-c2ccccc2)cc1NC(=O)Nc1ccc([N+](=O)[O-])cc1 | -4% | -4% | ? | 21µM* | 6%
Cc1cc2nc(/N=C(\N)NC(=O)N3c4ccccc4Sc4ccccc43)nc(C)c2cc1C | -3% | 1% | ? | 15µM* | 6%
C=CCn1c(=O)c2c(nc3n2CC(C)CN3c2cccc(OC)c2)n(C)c1=O (stereo not given) | -12% | 1% | 0% | -29% | -2%
CCOc1ccc(NC(=S)N(Cc2ccc(N(C)C)cc2)Cc2ccco2)cc1 | ? | 32µM* | ? | 16µM* | 10%
CSc1ccc(CCNC(=O)C(C)n2c(C)c3cnn(-c4ccccc4)c(=O)c3c2C)cc1 (stereo not given) | / | / | 26µM* | ? | 8%
CCCC(CCC)C(=O)Nc1ccncc1 | -5% | ? | -22% | -26% | -4%
Cc1cccc(C)c1NC(=S)N(CCN(C)C)C(C)c1cccnc1 (stereo not given) | 4% | -6%[10 µM] | 4% | -18% | 8%
Cc1cnc(-n2ncc(C(=O)N(C)Cc3cccc4ncccc34)c2C(C)C)nc1-c1ccc(F)cc1 | / | / | -1% | -10% | /
Cn1c(=O)oc2cc(S(=O)(=O)CCC(=O)N3CCN(c4cccc(Cl)c4)CC3)ccc21 | / | / | 18µM* | 12µM* | 5%
COc1cc(OC)c2c(-c3cccc(-c4ccc(F)c(Cl)c4)c3)cc(=O)oc2c1 | / | / | ? | 23µM* | 0%[56.1 µM]
Cc1oc(-c2cccc(C(F)(F)F)c2)nc1CN1CCOCC1 | 0.79µM* | 5µM* | -3% | -20% | 8%
Cc1cc(C(=O)CN2C(=O)NC(CC(C)C)C2=O)c(C)n1-c1ccccc1F (stereo not given) | 20% | ? | 9% | -7% | 2%
O=C(CCC1N=C2c3ccccc3N=C(SCc3ccc(Cl)cc3)N2C1=O)NCCc1ccccc1 (stereo not given) | / | / | 18µM* | ? | 6%
Clc1ccc(Cn2ncc3c(NCc4ccco4)ncnc32)c(Cl)c1 | 32% | -4% | ? | ? | 10%
CNC(=O)C(NC(=O)CNC(=O)c1ccc(Cl)cc1)C(C)(C)C (stereo not given) | 1% | -3%[10 µM] | -6% | 8% | 3%
COc1ccc(CNC(=O)C2CCN(C(=O)[C@@H](CC(C)C)NC(=O)OC(C)(C)C)CC2)cc1 | 15% | -14% | / | / | 5%
CN1C(=O)/C(=C/c2ccco2)SC1=Nc1ccc(N2CCOCC2)cc1 | -29% | 4% | ? | -13% | 9%
